Screen size: about 340,000 compounds; about 6,900 (2%) were called active. The list comes from a sample in which actives are over-represented; it also holds similar structures and randomly drawn compounds. A number with no mark means an inactive call. Cut-off read from the data, not from the text of the source: active = inhibition above about 30%; inactive = below that, where a call was filed.

What is called inhibition is the change of the read-out against control, counted positive when it falls.

The assay deals with D(2) dopamine receptor (Homo sapiens) (UniProt P14416). The assay can be described thus: HTS Assay for Allosteric Antagonists of the Human D2 Dopamine Receptor: Primary Screen for Antagonists. Note: 0% is about no effect. The settings on record: HEK293 TREx D2 cells, calcium flux, dopamine EC80; at 10 µM; stronger effect = higher value. The method in brief: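 Inhibition of EC80 dopamine-driven calcium flux, recorded kinetically, defines activity here; cells are a tetracycline-induced HEK293 T-REx line expressing force-coupled D2.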
Sequence of D(2) dopamine receptor (Homo sapiens) (P14416 whole entry, looked up): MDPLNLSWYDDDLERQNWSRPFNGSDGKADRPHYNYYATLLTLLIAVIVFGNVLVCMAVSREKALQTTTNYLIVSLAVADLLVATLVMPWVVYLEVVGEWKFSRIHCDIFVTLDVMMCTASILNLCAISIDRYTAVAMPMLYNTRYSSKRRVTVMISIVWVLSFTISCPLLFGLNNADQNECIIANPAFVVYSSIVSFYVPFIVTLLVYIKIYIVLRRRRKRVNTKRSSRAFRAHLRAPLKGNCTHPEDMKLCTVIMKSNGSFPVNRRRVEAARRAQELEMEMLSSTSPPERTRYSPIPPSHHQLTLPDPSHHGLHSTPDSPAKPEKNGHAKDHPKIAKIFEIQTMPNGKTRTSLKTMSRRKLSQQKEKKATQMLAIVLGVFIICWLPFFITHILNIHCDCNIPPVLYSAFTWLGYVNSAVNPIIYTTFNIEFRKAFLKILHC
A general note: A change in cytosolic calcium serves as a functional read-out for many receptors and channels.
For `Cc1ccc(C)c(NC(=O)COC(=O)CSc2ccccc2)c1`, the inhibition is -6.28%.
To `O=C(NCc1ccccc1CN1CCCC1)c1cccc(S(=O)(=O)Nc2ccc(F)cc2)c1` belongs 61.7% (active); to `CCC(C(=O)N1CCN(S(=O)(=O)c2sc(C(=O)O)c(C)c2C(=O)O)CC1)c1ccccc1` (stereo not drawn), 14.8%.
In the case of `CC(=O)Nc1ccc(NC(=O)C(NS(=O)(=O)c2ccc3c(c2)OCCO3)C(C)C)cc1` (stereo not drawn) it was -6.92%.
In the case of `Cc1ccccc1NC(=O)Cc1nc(COC(=O)c2cccnc2Cl)cs1` it was 6.55%; in that of `CC(C)C(NC(=O)c1c(F)cccc1F)C(=O)NCc1ccncc1` (stereo not drawn), -6.22%.
As to `CC1CCN(C(=O)COC(=O)CCC(=O)c2cccs2)CC1`, the inhibition was 24%.
In the case of `Cc1csc2nc(COC(=O)c3cccc(N(C)C)c3)cc(=O)n12` it was -21.3%; in that of `COc1ccccc1C(=O)NCCC(=O)NC(C)CCc1ccccc1` (stereo not drawn), 3.51%.
As to `C=C(C)COc1ccc(-c2nc(N)ncc2-c2ccccc2OC)c(O)c1`, the inhibition was -11.9%.
In the case of `COc1ccc(CN2CC(C(=O)NCCN3CCN(c4ccccc4F)CC3)CC2=O)cc1` (stereo not drawn) it was 78.4% (active); in that of `CC1CCN(C(=O)COC(=O)c2cc(=O)[nH]c3ccccc23)CC1`, -0.452%.
As to `Fc1cccc(Cl)c1CSc1ccc(-c2ccco2)nn1`, the inhibition is -10.9%.
To `CC1CN(C(=O)CCC(=O)NC2CCN(Cc3ccccc3)CC2)c2ccccc2O1` (stereo not drawn) belongs -8.98%; to `O=C(CC1SC(N2CCCC2)=NC1=O)Nc1ccc(C(=O)NCCc2ccc(F)cc2)cc1` (stereo not drawn), -4.16%; to `S=C(Nc1ccc(Br)cc1Cl)NC1CCN(Cc2ccccc2)CC1`, 70.2% (active).
`O=C(Cc1cccs1)N(CC1CCCO1)C1(C(=O)NC2CCCCC2)CCCCC1` (stereo not drawn): the inhibition is 34% (active).
To `CCN(CC(=O)NCc1cccs1)C(=O)/C=C/c1ccc(C)cc1` belongs 0.23%; to `COc1cc(C(=O)N2CCN(C/C=C/c3ccccc3)CC2)cc(OC)c1C`, 0.0553%.
Turning to `O=C(Cn1c(=O)sc2ccccc21)Nc1ccc2c(c1)OCCO2`, the inhibition was -10.2%.
To `COc1ccccc1NS(=O)(=O)c1ccc(C)c(C(=O)NCC(c2ccco2)N(C)C)c1` (stereo not drawn) belongs 7.48%.
In the case of `Cc1nc2ccccc2n1CC(O)c1ccccc1` (stereo not drawn) it was 2.64%; in that of `N#Cc1ccc(COC(=O)Cn2nnc(-c3ccccc3)n2)cc1`, 32.5% (active); in that of `COc1cccc(N2CC(C(=O)Nc3c(C)cccc3C)CC2=O)c1` (stereo not drawn), -21.9%.
Take `CC(C(=O)N(C)CC(=O)Nc1ccccc1C(F)(F)F)N1C(=O)c2ccccc2C1=O` (stereo not drawn): the inhibition was 12.3%.
`Cc1ccc2oc(=O)c3cnn(CC(=O)N4CCN(c5ccccn5)CC4)c3c2c1`: the inhibition is -21.9%.
To `CN1CCN(CCNC(=O)Nc2ccc([N+](=O)[O-])cc2)CC1` belongs 11.3%; to `O=C(NNC(=S)Nc1ccc(Br)cc1Cl)c1ccco1`, 0.194%; to `CN(CC(=O)Nc1ccc(F)cc1)CC(=O)N1CCCCC1`, -7.3%.
Regarding `Cn1c(=O)[nH]c(=O)c2c1nc(N(CCO)Cc1ccccc1)n2Cc1ccccc1Cl`, the inhibition is 73.5% (active).
To `CCOC(=O)c1c(Cc2ccc(Cl)cc2)c[nH]c1C` belongs -4.64%.
In the case of `Cc1ccc(N(CC(O)CN2CCCC2)S(=O)(=O)c2ccccc2)cc1` (stereo not drawn) it was -18.8%; in that of `O=C1C=C(c2cccc(Br)c2)C[C@@H](c2ccc(F)cc2)C1`, -5.1%; in that of `C#CCOCCOCCOCCNc1nc(N2CCN(C(=O)CCCCCCCCCCNC(=O)[C@H]([C@@H](C)CC)n3cc(CCCCN=C(N)N)nn3)CC2)nc(N2CCN(C(=O)CCCCCCCCCCNC(=O)[C@H](CO)n3cc(CCCSC)nn3)CC2)n1`, 1.17%.
With `Cc1ccnc(NC(=O)C(C)N2C(=O)c3ccccc3C2=O)c1` (stereo not drawn), the inhibition is -8.26%.
To `CCOCCn1[nH]c2ccccc2c1=O` belongs 9.72%; to `Cc1cc(C(=O)Nc2ccc(C)c(S(=O)(=O)N3CCOCC3)c2)c2ccccc2n1`, 3.28%; to `CS(=O)(=O)c1ccc(Cl)c(NC(=O)COC(=O)c2ncc(Cl)c(Cl)c2Cl)c1`, -16.5%.
In the case of `CCOC(=O)c1c(C)[nH]c(C)c1C(=O)CSc1nc(N)cc(N)n1` it was 49.1% (active); in that of `Cc1ccc(OCC(=O)Nc2ccccc2C(=O)NC2CC2)cc1`, -3.15%.
In the case of `CN(CC(=O)Nc1ccc(Cl)c(C(F)(F)F)c1)C(=O)CCC(=O)c1ccccc1` it was 5.01%; in that of `Cc1nnc(SCC(=O)NNC(=O)c2ccc(Cl)cc2)n1CC1CCCO1` (stereo not drawn), -10.1%; in that of `COc1cccc(N2CC(NC(=O)c3ccc4ccccc4c3)CC2=O)c1` (stereo not drawn), 34.4% (active).
Take `CN(c1cccc(NC(=O)Nc2ccc(Cl)cc2)c1)S(C)(=O)=O`: the inhibition was 4.52%.
To `CC(=O)Nc1ccc(NC(=O)C(C)OC(=O)c2ccccc2C(=O)c2ccc(Cl)c([N+](=O)[O-])c2)cc1` (stereo not drawn) belongs 36.3% (active); to `c1cnc(N2CCN(c3ccc4ccccc4n3)CC2)nc1`, -7.91%; to `CC1CC(=O)Nc2ccccc2N1C(=O)COc1ccc2cc(Br)ccc2c1` (stereo not drawn), -5.97%.
In the case of `O=C(NNC(=O)C1CCC1)c1ccccc1` it was -2.25%; in that of `O=C(O)COc1nsnc1N1CCOCC1`, -6.01%; in that of `Fc1ccc(NC(=S)N2CCc3[nH]c4ccccc4c3C2)cc1`, -0.813%.
In the case of `CS(=O)(=O)c1ccc2nc(NC(=O)CN3CCCCCC3)sc2c1`, the inhibition is -16.3%.
To `OCC1(Cc2ccccc2)CCN(Cc2cc3ccccc3o2)CC1` belongs 94.6% (active); to `COc1cccc(-n2c(SCC(=O)c3c[nH]c4ccccc34)nc3ccccc3c2=O)c1`, -2.99%.
To `S=C(Nc1ccc(Br)cc1)NC1CCN(Cc2ccccc2)CC1` belongs 109% (active); to `Cc1cc(C(=O)OCC(=O)Nc2ccccc2Cl)c(C)o1`, 3.84%.
In the case of `CCO[C@@H]1OC(C(=O)N2CCOCC2)=C[C@H](C)[C@H]1CCCO` it was -3.13%.
Regarding `Cc1ccc(S(=O)(=O)Nc2nc3ccccc3s2)cc1[N+](=O)[O-]`, the inhibition is -1.44%.
In the case of `O=C(Nc1ccccn1)C1CCN(S(=O)(=O)c2ccc3c(c2)OCCO3)CC1` it was -2.31%.
To `OC(COCc1ccco1)CN1CCN(c2ccccc2)CC1` (stereo not drawn) belongs 74.4% (active); to `C[C@H](OC(=O)n1ccnc1)[C@@H]1O[C@@]2(C)CCC[C@@H]1O2`, -7.72%.
In the case of `CCC(c1nnc(SCC(=O)NNC(=O)c2ccccc2)n1Cc1ccccc1)N(C)C` (stereo not drawn) it was -24.9%; in that of `Cc1cccc(NS(=O)(=O)c2ccc(C)c(C(=O)NCC(c3ccccc3)N(C)C)c2)c1` (stereo not drawn), -4.69%; in that of `O=C(NCCCN1CCCCCC1)C1CC(=O)N(C2CCCC2)C1` (stereo not drawn), -15.4%.
Take `Cc1ccc(C)c(OCC(=O)N2CCN(C(=O)c3ccco3)CC2)c1`: the inhibition is -1.29%.
With `Cc1cccc(N2CCN(Cc3c(C)n(C)n(-c4ccccc4)c3=O)CC2)c1C`, the inhibition is 41.2% (active).
Take `Cc1ccc(S(=O)(=O)N2CCCCC2)cc1C(=O)N(C)CC(=O)Nc1cccc(F)c1`: the inhibition is 31.6% (active).
Regarding `Cc1ccc(NC(=O)Cn2c(C)csc2=O)cc1`, the inhibition was -14.9%.
With `CCOc1ccc(NC(=O)CN(C)C(=O)c2cccc(S(=O)(=O)N3CCCC3)c2)cc1OCC`, the inhibition is -1.88%.
As for `CCN(CC(=O)NCc1cccs1)C(=O)c1ccc(OC)c(S(=O)(=O)N2CCOCC2)c1`, the inhibition was 13.8%.
Take `COc1ccc(Cl)cc1NC(=O)NC(C)C(C)(C)C` (stereo not drawn): the inhibition was 34.2% (active).
As to `O=C(C(Cl)Cl)N1CCN(c2ccccn2)CC1`, the inhibition was 1.9%.
On to `CN1C(=O)/C(=C\c2ccc(-c3ccccc3)o2)SC1=S`, for which the inhibition was 16.2%.
In the case of `CC(=O)Nc1ccc(S(=O)(=O)Oc2ccc(/C=N/N=C3/NC(=O)C(CC(=O)O)S3)cc2)cc1` (stereo not drawn) it was 35.4% (active); in that of `CCOc1ccc(C(C)NC(=O)CN2C(=O)NC3(CCCCC3)C2=O)cc1OCC` (stereo not drawn), -2.35%.
In the case of `CSc1nc(-c2ccco2)nn1C(=O)CCc1ccccc1` it was 10.1%.
In the case of `COc1ccccc1OC(C)C(=O)Nc1ccc(S(=O)(=O)Nc2nccs2)cc1` (stereo not drawn) it was -2.37%; in that of `CCN(CC)S(=O)(=O)c1ccc2[nH]c(=O)cc(C(=O)N(C)C3CCS(=O)(=O)C3)c2c1` (stereo not drawn), -4.37%.
Consider `O=C(CCS(=O)(=O)c1cccc2nsnc12)N1CCN(c2ccccc2F)CC1`, for which the inhibition was -8.03%.
To `Cc1ccc(S(=O)(=O)CCC(=O)OCC(=O)NCCc2ccc(S(N)(=O)=O)cc2)cc1` belongs -1.28%.
In the case of `Cc1ccc2cc(CCNC(=O)c3c(-c4ccccc4Cl)noc3C)c(=O)[nH]c2c1` it was 34% (active).
In the case of `COc1ccccc1CNC(=O)COC(=O)c1sc(C)nc1C` it was 16.2%.
Regarding `O=S(=O)(NCCCCCCNS(=O)(=O)c1c(F)cccc1F)c1ccc2c(c1)OCCO2`, the inhibition is -4.68%.
To `CCCC[C@H]1COCCS(=O)(=O)N1Cc1cccc(Cl)c1` belongs 0.354%; to `CCCCn1c(N)c(N(CCC(C)C)C(=O)COC(=O)c2ccc(CC)cc2)c(=O)[nH]c1=O`, -24%.
To `CS(=O)(=O)N(CC(=O)N1CCCC1)Cc1ccccc1` belongs 47.1% (active); to `Cc1ccc(NC(=O)Nc2cccc(C(F)(F)F)c2)nc1`, -7.91%; to `CCn1c(SCC(=O)Nc2nccs2)nnc1-c1ccncc1`, 10.6%.
In the case of `NC(=O)c1nsc(C(=O)N(CCCN2CCOCC2)C(C(=O)NC2CCCCC2)c2ccc(Cl)cc2)c1N` (stereo not drawn) it was 30.5% (active).
Turning to `Nc1cc(N)nc(SCC(=O)Nc2cccc(S(=O)(=O)N3CCCCC3)c2)n1`, the inhibition is 3.49%.
Regarding `COc1cc(C2C(C#N)=C(C)NC3=C2C(=O)CC(C)(C)C3)ccc1O` (stereo not drawn), the inhibition was -7.78%.
In the case of `CCN(CC(=O)NCc1ccc(Cl)cc1)C(=O)CSc1ccccc1` it was -4.45%.
In the case of `COc1ccc(C(CNC(=O)c2cccc(S(=O)(=O)Nc3ccccc3Cl)c2)N2CCOCC2)cc1` (stereo not drawn), the inhibition is -9.15%.
In the case of `C=CCc1ccc(OCC(O)CN2CCN(Cc3ccccc3)CC2)c(OC)c1` (stereo not drawn) it was 0.147%.

The record behind these values is PubChem BioAssay AID485344 (National Center for Advancing Translational Sciences (NCATS), 2010).
